The record followed here is PubChem BioAssay (Tox21).

A short description of experiment [1]: Nuclear factor erythroid 2-related factor 2/antioxidant responsive element (Nrf2/ARE) small molecule agonists: qHTS cell viability counter screen in human keratinocytes (AID 1919968; active = well fitted curve in the direction sought with a large enough effect in the repeat runs; an effect the other way counts as inactive or inconclusive; also: nearly all actives have a fitted effect of over 55% in size; also: potency is read from the fitted curve at half-maximal effect). In short, it runs like this:
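Stably transfected HaCaT (KeratinoSens), 1,500/well. Test agents in DMSO were applied for 23 h, 37 C/5% CO2. CellTiter-Fluor was incubated 1 h before the fluorescence read.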

Experiment [2] in a line: Nuclear factor erythroid 2-related factor 2/antioxidant responsive element (Nrf2/ARE) small molecule agonists: luciferase reporter gene qHTS assay in human keratinocytes (AID 1919969; also: nearly all actives have a fitted effect of over 35% in size; also: potency is read from the fitted curve at half-maximal effect). (In general: Reporter assays use an easily measured gene product as a stand-in for the process of interest.)
Experiment [3] addresses Gonadotropin-releasing hormone receptor (Homo sapiens) (UniProt P30968). As to the kind of experiment: Human gonadotropin-releasing hormone receptor (GnRHR) small molecule agonists, calcium flux assay in GnRHR-HEK293 cells (AID 1920063). Also: nearly all actives have a fitted effect of over 35% in size. The method, boiled down:
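Stable human GnRHR HEK293 line. 18 h plating, then calcium dye for 1 h at 37 C. Agonist-mode compound addition from DMSO stocks; fluorescence monitored 3 min.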
(In general: Calcium flux is commonly read through the fluorescence of an indicator in the cells.)

The target of experiment [4] is KiSS-1 receptor (Homo sapiens) (UniProt Q969F8). Description: Human kisspeptin (KISS1R) small molecule agonists, calcium flux assay in KISS1R-HEK293 cells (AID 1920064; active = well fitted curve in the direction sought with a large enough effect in the repeat runs; an effect the other way counts as inactive or inconclusive). In short, it runs like this: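 After overnight (18 h) culture at 37 C/5% CO2, human KISS1R-HEK293 cells received calcium dye for 1 h, then test compound; emission at 540 nm (excitation 480 nm) was tracked for 3 min.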
KiSS-1 receptor (Homo sapiens), sequence (Q969F8 whole entry, looked up): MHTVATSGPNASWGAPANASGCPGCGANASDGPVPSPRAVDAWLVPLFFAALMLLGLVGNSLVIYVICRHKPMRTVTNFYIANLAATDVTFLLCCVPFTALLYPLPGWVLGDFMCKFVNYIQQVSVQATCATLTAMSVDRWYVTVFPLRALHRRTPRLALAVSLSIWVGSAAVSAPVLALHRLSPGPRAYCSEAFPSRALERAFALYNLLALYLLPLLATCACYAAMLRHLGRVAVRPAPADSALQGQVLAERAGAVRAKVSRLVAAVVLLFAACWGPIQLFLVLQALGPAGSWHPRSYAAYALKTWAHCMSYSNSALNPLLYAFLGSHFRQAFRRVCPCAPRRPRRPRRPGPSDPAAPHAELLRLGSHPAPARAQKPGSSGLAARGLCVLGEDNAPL

A short description of experiment [5]: G protein-coupled receptor (GPCR) small molecule agonists, calcium flux assay: HEK293 wild type cell line counter screen (AID 1920065). The method, boiled down:
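Following 18 h incubation at 37 C/5% CO2, plates got calcium dye for 1 h; compounds, ATP or DMSO were then pinned in and fluorescence followed kinetically (480/540 nm).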

Experiment [6] is described as follows: p53 small molecule agonists, cell-based qHTS assay with human liver microsomes (AID 1963577).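 Also: p53 response element beta-lactamase reporter cells with liver microsomes plus NADPH.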 The method, boiled down: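 Reporter activation was measured by LiveBLAzer fluorescence intensity in p53RE-bla cells, which had been exposed to compounds for 16 h at 37 C alongside 0.5 mg/mL human liver microsomes and 0.5 mg/mL NADPH (final concentrations).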
Background: Quantitative high-throughput screening tests each substance at several concentrations.

A short description of experiment [7]: p53 small molecule agonists, cell-based qHTS assay with rat liver microsomes (AID 1963578). In short, it runs like this: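 Compound in DMSO added to p53RE-bla cells 5 h post-plating; rat microsomes/NADPH 0.5 mg/mL final; 16 h, 37 C; LiveBLAzer 2 h RT.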
Experiment [8] is described as follows: p53 small molecule agonists, cell-based qHTS assay with rat liver microsomes: qHTS cell viability counter screen (AID 1963580). Also: nearly all actives have a fitted effect of over 45% in size. Also: potency is read from the fitted curve at half-maximal effect. In short, it runs like this: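 Luminescent ATP readout (CellTiter-Glo, 30 min at room temperature) reports viability of p53RE-bla HCT-116 cells after 16 h at 37 C with test compounds under metabolic activation by rat liver microsomes and NADPH at 0.5 mg/mL final each.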

A short description of experiment [9]: p53 small molecule agonists, cell-based qHTS assay (AID 1963582; active = well fitted activation curve with a large enough effect in the signal ratio in the repeat runs, not every such curve was filed as active; the % refers to the signal ratio; also: potency is read from the fitted curve at half-maximal effect). The method, boiled down:
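Measured: fluorescence from cleaved LiveBLAzer substrate. System: p53RE-bla cells, 16 h compound treatment at 37 C, 2 h substrate step at room temperature.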

For experiment [10], the target named is 5-hydroxytryptamine receptor 2A (Homo sapiens) (UniProt P28223). As to the kind of experiment: 5-hydroxytryptamine receptor 2A (HTR2A) small molecule antagonists, cell-based qHTS assay (AID 1963586). Also: nearly all actives have a fitted effect of over 45% in size. Also: potency is read from the fitted curve at half-maximal effect. The method, boiled down:
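CHO cells stably expressing human HTR2A were plated for 18 h at 37 C, then loaded with calcium dye for 1 h. Compounds were preincubated 5 min at room temperature before DOI (4 nM solution) was added. Kinetic fluorescence was read for 3 min.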

The target is the same in experiment [11]. Description: 5-hydroxytryptamine receptor 2A (HTR2A) small molecule agonists, cell-based qHTS assay (AID 1963587). Also: nearly all actives have a fitted effect of over 30% in size. In short, it runs like this: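 HTR2A-CHO cells, plated 18 h at 37 C/5% CO2, dye-loaded 1 h at 37 C; compounds in DMSO added by pin tool (agonist mode). Intracellular calcium flux read as kinetic fluorescence on FDSS over 2 min at 1 s intervals.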

Experiment [12] has as its target Muscarinic acetylcholine receptor M1 (Homo sapiens) (UniProt P11229). Description: Cholinergic receptor muscarinic 1 (CHRM1) small molecule antagonists, cell-based qHTS assay (AID 1963588). Also: nearly all actives have a fitted effect of over 40% in size. In short, it runs like this: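 Compounds were tested at 15 concentrations in three independent runs. Dye-loaded CHRM1-CHO cells were exposed 5 min at room temperature before stimulation by acetylcholine added at 50nM. Intracellular calcium was read kinetically on FDSS for 3 min.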

Experiment [13] shares this target. Description: Cholinergic receptor muscarinic 1 (CHRM1) small molecule agonists, cell-based qHTS assay (AID 1963589). Also: nearly all actives have a fitted effect of over 35% in size. In short, it runs like this: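 Kinetic fluorescence (1 s intervals) of calcium-sensitive dye in human M1 CHO cells after compound addition; cells pre-incubated 18 h at 37 C/5% CO2 and dye-loaded 1 h.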
A short description of experiment [14]: cAMP Responsive Elements (CRE) small molecule agonists, cell-based qHTS assay (AID 1963590). In short, it runs like this: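 Test agents in DMSO were incubated 3 h at 37 C/5% CO2 with CRE-bla HEK 293T cells seeded 18 h earlier; LiveBLAzer B/G FRET substrate was added and read after 2 h at room temperature.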
Experiment [15] is described as follows: cAMP Responsive Elements (CRE) small molecule antagonists, cell-based qHTS assay (AID 1963591; active = well fitted inhibition curve with a large enough effect in the signal ratio in the repeat runs, not every such curve was filed as active; the % refers to the signal ratio). The method, boiled down: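 Reporter line CRE-bla HEK 293T in dialyzed-FBS DMEM; cells preincubated 18 h, treated 3 h with compound plus NKH477 (0.25 uM final); LiveBLAzer FRET, 2 h RT.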
Experiment [16] addresses Beta-2 adrenergic receptor (Homo sapiens) (UniProt P07550). As to the kind of experiment: Adrenergic beta2 receptor (ADRB2) small molecule antagonists, cell-based qHTS assay (AID 1963592). Also: series mostly up to about 92 µM; nearly all actives have a fitted effect of over 50% in size. In short, it runs like this: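 Assay format: CHO-ADRB2 cells, 18-20hr seeding at 37C/5% CO2, then compound plus 1nM isoproterenol agonist mix for 0.5hr RT. Homogeneous time-resolved fluorescence cAMP detection after 1hr, expressed as 665/615 nm ratio.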

Experiment [17] deals with D(2) dopamine receptor (Homo sapiens) (UniProt P14416). As to the kind of experiment: Dopamine D2 receptor (DRD2) small molecule agonists, cell-based qHTS assay (AID 1963594). Also: nearly all actives have a fitted effect of over 35% in size. The method, boiled down:
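HEK293 cells stably expressing DRD2 were cultured 24 h at 37 C, then given Ro20-1724 (0.1 mM final) and compounds for 10 min at room temperature. NKH477 (200nM) was then added for 30 min. cAMP was read by HTRF.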

Experiment [18] shares this target. As to the kind of experiment: Dopamine D2 receptor (DRD2) small molecule antagonists, cell-based qHTS assay (AID 1963595; active = well fitted inhibition curve with a large enough effect in the signal ratio in the repeat runs, with a control signal flat; the % refers to the signal ratio). The method, boiled down: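 Antagonism was scored as restored cAMP in HEK293-DRD2 cells. These cells were stimulated with 200 nM NKH477 and 12 nM quinpirole for 30 min at room temperature, in the presence of 0.1 mM Ro20-1724.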
The target in experiment [19] is Beta-2 adrenergic receptor (Homo sapiens) (UniProt P07550). As to the kind of experiment: Adrenergic beta2 receptor (ADRB2) small molecule agonists, cell-based qHTS assay (AID 1963593).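 Also: CHO cells stably overexpressing human ADRB2.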 The method, boiled down: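 CHO cells stably over-expressing ADRB2 were plated overnight at 37C, then dosed with compounds plus a stimulation mix containing 100uM IBMX and 25uM Ro-20-1724 for 0.5hr at room temperature. cAMP was measured by HTRF competition, 1hr.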
Beta-2 adrenergic receptor (Homo sapiens), sequence (P07550 whole entry, looked up): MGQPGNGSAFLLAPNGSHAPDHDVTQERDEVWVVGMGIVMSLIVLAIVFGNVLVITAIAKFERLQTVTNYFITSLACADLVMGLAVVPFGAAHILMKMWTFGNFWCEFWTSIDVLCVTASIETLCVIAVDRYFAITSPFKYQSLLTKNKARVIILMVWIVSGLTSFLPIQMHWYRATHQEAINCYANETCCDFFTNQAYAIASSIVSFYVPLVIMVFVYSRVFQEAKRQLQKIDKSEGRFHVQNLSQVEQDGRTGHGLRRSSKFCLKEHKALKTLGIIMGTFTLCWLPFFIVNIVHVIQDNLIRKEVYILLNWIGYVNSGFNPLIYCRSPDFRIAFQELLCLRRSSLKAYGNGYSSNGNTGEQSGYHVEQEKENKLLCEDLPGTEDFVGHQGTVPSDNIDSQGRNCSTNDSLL

A short description of experiment [20]: p53 small molecule agonists, cell-based qHTS assay: qHTS cell viability counter screen (AID 1963581). Also: nearly all actives have a fitted effect of over 45% in size. The method, boiled down: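 qHTS counter screen: 16 h compound exposure at 37 C of p53RE-bla HCT-116 cells (4,000 per well, seeded 5 h prior), cell viability by ATP luminescence.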

Unmarked numbers belong to inactive results. Records with an inconclusive call do not appear. The source made the active and inactive calls. Unless noted, calls follow the shape of the full dose curve.

Gonadotropin-releasing hormone receptor (Homo sapiens), sequence (P30968 whole entry, looked up): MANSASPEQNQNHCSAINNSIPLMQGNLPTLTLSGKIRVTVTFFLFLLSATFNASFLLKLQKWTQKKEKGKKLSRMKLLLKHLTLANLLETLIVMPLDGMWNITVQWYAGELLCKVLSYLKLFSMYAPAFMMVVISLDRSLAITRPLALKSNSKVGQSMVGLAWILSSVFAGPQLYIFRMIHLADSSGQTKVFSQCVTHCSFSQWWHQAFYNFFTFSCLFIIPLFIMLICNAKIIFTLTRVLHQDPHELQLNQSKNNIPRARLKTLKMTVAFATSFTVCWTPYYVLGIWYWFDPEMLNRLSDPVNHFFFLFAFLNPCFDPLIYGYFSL
D(2) dopamine receptor (Homo sapiens), sequence (P14416 whole entry, looked up): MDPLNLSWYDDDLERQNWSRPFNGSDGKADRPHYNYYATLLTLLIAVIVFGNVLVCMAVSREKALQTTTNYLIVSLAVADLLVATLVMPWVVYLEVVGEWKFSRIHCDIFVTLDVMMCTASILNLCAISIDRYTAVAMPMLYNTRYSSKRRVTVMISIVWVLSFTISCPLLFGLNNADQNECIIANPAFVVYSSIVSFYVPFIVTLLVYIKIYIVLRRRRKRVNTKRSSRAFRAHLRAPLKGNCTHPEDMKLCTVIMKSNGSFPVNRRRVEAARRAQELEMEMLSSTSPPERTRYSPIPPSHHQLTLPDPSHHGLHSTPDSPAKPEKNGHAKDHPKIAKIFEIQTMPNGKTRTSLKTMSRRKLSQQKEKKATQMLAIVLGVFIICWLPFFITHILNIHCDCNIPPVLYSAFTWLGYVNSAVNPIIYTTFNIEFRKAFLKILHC
Muscarinic acetylcholine receptor M1 (Homo sapiens), sequence (P11229 whole entry, looked up): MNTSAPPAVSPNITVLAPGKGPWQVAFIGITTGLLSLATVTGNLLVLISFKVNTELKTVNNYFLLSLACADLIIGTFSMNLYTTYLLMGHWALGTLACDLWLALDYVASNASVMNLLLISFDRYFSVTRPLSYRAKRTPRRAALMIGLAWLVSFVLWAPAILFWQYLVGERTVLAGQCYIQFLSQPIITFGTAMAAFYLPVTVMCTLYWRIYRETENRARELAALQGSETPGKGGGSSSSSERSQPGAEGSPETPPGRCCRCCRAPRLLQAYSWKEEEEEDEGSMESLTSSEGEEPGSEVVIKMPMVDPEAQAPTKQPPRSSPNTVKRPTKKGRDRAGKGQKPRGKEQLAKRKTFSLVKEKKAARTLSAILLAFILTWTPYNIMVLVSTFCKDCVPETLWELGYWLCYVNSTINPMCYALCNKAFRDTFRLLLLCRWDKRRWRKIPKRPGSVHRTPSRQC
5-hydroxytryptamine receptor 2A (Homo sapiens), sequence (P28223 whole entry, looked up): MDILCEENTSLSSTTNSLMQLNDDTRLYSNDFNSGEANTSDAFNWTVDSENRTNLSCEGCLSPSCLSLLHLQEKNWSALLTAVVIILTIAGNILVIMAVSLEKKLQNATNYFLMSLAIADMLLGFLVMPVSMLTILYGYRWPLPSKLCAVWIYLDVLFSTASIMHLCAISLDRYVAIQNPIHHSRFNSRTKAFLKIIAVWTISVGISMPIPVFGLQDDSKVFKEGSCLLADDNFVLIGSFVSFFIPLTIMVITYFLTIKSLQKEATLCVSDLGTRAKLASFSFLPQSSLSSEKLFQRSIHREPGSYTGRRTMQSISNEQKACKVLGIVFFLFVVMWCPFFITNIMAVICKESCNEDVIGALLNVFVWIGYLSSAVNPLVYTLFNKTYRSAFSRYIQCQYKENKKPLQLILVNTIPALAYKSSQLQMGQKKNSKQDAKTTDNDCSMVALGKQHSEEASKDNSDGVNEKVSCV

As to `O=c1cccccc1O`, the Potency was 44.1 µM (active) in [1], 24.8 µM (active) in experiment [2] and 29.4 µM (active) in [8]. The Potency entry in experiment [3], in [6], in [7], in experiment [9], in experiment [10] and in [11] was “inactive” throughout. The Potency entry in experiment [12], in experiment [13], in [14], in experiment [15], in experiment [16] and in [17] was “inactive” throughout. Also, the Potency result in [18] was “inactive”. Moreover, the result in [4] and in [5] was inactive.
On to `CC(C(=O)O)c1ccc2c(c1)Cc1cccnc1O2` (stereo not given), for which the Potency entry in [1], in [2], in experiment [3], in experiment [6], in experiment [7] and in experiment [8] was “inactive” in each case. In addition, the Potency entry in experiment [10], in experiment [11], in experiment [12], in [13], in experiment [16] and in experiment [17] was “inactive” throughout. Also, the result in experiment [4] and in experiment [5] was inactive.
Consider `O=C1OC(=O)C2C3C=CC(C3)C12` (stereo not given), for which the Potency result in experiment [1], in [2], in [3], in experiment [6], in experiment [7] and in experiment [8] was “inactive” throughout. Besides, the Potency entry in [10], in experiment [11], in experiment [12], in [13], in experiment [14] and in experiment [15] was “inactive” in each case. In addition, the Potency result in [16], in [19] and in experiment [18] was “inactive” throughout. Moreover, the outcome in experiment [4] and in experiment [5] was inactive.
As to `Oc1c(Br)cc(Br)c2cccnc12`, the Potency in experiment [1] was 2.66 µM (active); in experiment [2] it was 0.841 µM (active). The Potency result in [3], in experiment [6], in experiment [7], in experiment [8], in experiment [9] and in [10] was “inactive” in each case. The Potency result in [11], in [12], in experiment [13], in [15], in [17] and in experiment [18] was “inactive” throughout. Further, the outcome in experiment [4] and in experiment [5] was inactive.
Turning to `CC(C)(c1cc(Br)c(OCCO)c(Br)c1)c1cc(Br)c(OCCO)c(Br)c1`, in [1], the Potency is 37.7 µM (active). The Potency entry in experiment [2], in experiment [3], in [6], in [7], in experiment [8] and in experiment [10] was “inactive” in each case. Moreover, the Potency entry in [11], in experiment [12], in experiment [13], in experiment [16], in [17] and in experiment [18] was “inactive” each time. The result in experiment [4] and in experiment [5] was inactive.
Regarding `CN(C)CCCOC1(Cc2ccccc2)CCCCCC1`, the Potency result in experiment [1], in experiment [2], in experiment [3], in [6], in [7] and in [8] was “inactive” throughout. The Potency result in experiment [11], in [12], in [13], in [14], in [15] and in [16] was “inactive” throughout. The Potency entry in [19], in experiment [17] and in [18] was “inactive” throughout. Besides, the result in experiment [4] and in [5] was inactive. In experiment [10], the Potency is 10.3 µM (active).
As to `Nc1cnn([C@@H]2O[C@H](CO)[C@@H](O)[C@H]2O)c(=O)n1`, the Potency result in [1], in experiment [2], in [3], in experiment [6], in [7] and in experiment [20] was “inactive” in each case. Also, the Potency result in experiment [11], in experiment [12], in experiment [13], in experiment [14], in experiment [15] and in [19] was “inactive” throughout. Also, the Potency result in experiment [17] was “inactive”. Besides, the result in [4] and in [5] was inactive. For the same compound, in experiment [9], the Potency is 1.45 µM (active).
Take `CC(=O)Oc1ccc(C2(c3ccc(OC(C)=O)cc3)C(=O)Nc3ccccc32)cc1`: the Potency entry in [1], in experiment [3], in experiment [6], in experiment [7], in [8] and in experiment [20] was “inactive” in each case. For the same compound, the Potency entry in [10], in [13], in experiment [14], in [16], in [19] and in [17] was “inactive” in each case. In addition, the Potency result in experiment [18] is “inactive”. Also, the Potency in experiment [2] is 0.266 µM (active). Moreover, the outcome in experiment [4] and in [5] was inactive.
